Measurements: paper PMC7862700, “An all-to-all approach to the identification of sequence-specific readers for epigenetic DNA modifications on cytosine”

How the values were obtained:
Assay in all cases: DAPPL (digital affinity profiling via proximity ligation, sequencing); 10 mM Tris-HCl pH 7.5, 50 mM NaCl, 1 mM DTT, 4% glycerol, room temperature, 30 min; GST-TFs on glutathione beads, 16-mer random dsDNA library, 0.1% formaldehyde crosslink after washing; high values mean tight binding
Settings in all cases: protein: recombinant; tags: N-terminal GST; dsDNA, one strand shown
FLI1 = biological target: T1, FLI1 (Homo sapiens, UniProt Q01543 1-452)
T1 sequence: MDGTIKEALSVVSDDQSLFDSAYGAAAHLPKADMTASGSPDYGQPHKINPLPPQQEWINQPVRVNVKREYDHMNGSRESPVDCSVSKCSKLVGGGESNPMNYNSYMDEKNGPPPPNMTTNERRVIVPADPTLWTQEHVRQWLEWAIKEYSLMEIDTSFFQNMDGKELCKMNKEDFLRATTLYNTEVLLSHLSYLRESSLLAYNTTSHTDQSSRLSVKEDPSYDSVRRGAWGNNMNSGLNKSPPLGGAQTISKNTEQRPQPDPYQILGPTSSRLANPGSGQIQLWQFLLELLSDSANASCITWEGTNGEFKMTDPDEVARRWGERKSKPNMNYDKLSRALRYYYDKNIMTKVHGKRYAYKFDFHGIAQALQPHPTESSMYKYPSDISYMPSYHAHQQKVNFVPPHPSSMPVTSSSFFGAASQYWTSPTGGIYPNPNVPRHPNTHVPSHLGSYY
Method in brief: (§1)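 Yeast served to express human transcription factors as GST fusions, which were then captured on glutathione beads and labelled with DNA barcodes. Pooled with a tag-only sample, they were incubated with 200 nmole of a 16-mer random double-stranded DNA library for 30 min at room temperature in Tris/NaCl/DTT/glycerol buffer, washed, crosslinked with 0.1% formaldehyde, ligated by proximity, amplified by PCR and sequenced. Dividing each hexamer's read frequency for a factor by its frequency for the tag-only sample gives the binding signal.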

ELK1 = biological target: T2, ELK1 (Homo sapiens, UniProt P19419 1-428)
T2 sequence: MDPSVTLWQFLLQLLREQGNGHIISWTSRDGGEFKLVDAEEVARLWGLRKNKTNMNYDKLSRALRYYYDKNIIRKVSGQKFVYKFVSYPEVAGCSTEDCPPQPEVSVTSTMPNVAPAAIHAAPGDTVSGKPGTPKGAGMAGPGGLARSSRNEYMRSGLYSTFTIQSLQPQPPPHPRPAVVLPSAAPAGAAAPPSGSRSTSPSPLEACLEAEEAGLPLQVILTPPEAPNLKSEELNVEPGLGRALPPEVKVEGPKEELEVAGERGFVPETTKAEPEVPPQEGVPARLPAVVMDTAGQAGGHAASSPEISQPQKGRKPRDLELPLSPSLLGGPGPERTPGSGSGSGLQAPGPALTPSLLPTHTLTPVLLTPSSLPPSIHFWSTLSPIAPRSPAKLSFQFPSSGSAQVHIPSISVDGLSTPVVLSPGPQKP
Method in brief: as §1

GABPA = biological target: T3, GABPA (Homo sapiens, UniProt Q06546 1-454)
T3 sequence: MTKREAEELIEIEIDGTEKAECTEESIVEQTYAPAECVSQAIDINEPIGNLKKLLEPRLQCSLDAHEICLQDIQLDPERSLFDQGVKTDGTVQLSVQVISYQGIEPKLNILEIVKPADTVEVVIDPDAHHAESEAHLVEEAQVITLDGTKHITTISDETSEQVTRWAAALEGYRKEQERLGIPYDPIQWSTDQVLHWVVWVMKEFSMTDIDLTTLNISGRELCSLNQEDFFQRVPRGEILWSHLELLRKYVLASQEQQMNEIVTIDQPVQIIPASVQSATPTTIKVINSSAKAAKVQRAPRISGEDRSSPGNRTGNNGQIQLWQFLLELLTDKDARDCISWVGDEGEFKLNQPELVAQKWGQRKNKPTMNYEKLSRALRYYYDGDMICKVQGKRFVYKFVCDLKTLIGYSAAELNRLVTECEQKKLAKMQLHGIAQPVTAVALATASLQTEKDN
Method in brief: as §1

ERG = biological target: T4, ERG (Homo sapiens, UniProt P11308 1-479)
T4 sequence: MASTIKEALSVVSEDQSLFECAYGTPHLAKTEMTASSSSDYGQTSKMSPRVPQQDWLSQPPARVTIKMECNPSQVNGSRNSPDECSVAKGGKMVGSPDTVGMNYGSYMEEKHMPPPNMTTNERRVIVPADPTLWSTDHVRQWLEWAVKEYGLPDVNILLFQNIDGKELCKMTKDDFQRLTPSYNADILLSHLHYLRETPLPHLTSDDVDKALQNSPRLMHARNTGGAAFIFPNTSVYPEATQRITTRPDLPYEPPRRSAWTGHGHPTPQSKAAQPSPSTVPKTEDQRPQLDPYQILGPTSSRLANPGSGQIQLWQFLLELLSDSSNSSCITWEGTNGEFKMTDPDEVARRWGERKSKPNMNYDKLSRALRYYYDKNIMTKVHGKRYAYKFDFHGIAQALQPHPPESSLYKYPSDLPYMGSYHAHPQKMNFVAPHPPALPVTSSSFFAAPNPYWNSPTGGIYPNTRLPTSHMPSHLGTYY
Method in brief: as §1

ELF1 = ELF1 (Homo sapiens, UniProt P32519 1-619)
Sequence of ELF1 (P32519 whole entry): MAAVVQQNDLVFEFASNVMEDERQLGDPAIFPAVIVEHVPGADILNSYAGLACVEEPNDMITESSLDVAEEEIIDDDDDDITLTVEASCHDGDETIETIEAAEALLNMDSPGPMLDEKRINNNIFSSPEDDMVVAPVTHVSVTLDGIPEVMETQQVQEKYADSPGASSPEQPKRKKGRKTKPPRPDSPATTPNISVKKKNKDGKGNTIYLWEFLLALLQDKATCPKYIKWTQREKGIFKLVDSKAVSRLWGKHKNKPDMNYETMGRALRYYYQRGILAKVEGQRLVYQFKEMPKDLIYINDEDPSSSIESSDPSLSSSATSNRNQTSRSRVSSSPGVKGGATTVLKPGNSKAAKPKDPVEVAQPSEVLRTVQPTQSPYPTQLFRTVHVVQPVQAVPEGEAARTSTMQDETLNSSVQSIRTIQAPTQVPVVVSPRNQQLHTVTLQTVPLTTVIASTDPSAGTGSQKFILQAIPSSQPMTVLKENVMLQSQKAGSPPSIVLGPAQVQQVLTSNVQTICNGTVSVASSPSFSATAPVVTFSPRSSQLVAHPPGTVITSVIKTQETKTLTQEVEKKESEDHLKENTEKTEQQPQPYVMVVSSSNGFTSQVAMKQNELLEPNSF
Method in brief: as §1

EHF = biological target: T5, EHF (Homo sapiens, UniProt Q9NZC4 1-300)
T5 sequence: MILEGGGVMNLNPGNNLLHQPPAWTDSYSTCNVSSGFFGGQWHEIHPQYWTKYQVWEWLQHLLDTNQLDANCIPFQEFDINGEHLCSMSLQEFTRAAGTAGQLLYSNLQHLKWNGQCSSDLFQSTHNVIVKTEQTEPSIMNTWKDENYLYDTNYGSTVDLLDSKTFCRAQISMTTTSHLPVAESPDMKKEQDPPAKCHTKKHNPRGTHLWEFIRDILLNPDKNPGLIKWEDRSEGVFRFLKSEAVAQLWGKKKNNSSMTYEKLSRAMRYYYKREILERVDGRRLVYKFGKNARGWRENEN
Method in brief: as §1

SPI1 = SPI1 (Homo sapiens, UniProt P17947 1-270)
Method in brief: as §1

SPIB = SPIB (Homo sapiens, UniProt Q01892 1-262)
Sequence of SPIB (Q01892 whole entry): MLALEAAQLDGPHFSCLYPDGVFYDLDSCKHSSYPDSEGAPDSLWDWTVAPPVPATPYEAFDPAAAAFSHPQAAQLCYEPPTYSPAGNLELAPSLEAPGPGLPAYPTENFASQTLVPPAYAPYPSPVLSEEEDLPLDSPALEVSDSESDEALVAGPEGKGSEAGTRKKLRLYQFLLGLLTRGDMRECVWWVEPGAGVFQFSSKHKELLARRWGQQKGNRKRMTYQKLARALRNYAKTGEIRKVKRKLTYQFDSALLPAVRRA
Method in brief: as §1

ELK3 = biological target: T6, ELK3 (Homo sapiens, UniProt P41970 1-407)
T6 sequence: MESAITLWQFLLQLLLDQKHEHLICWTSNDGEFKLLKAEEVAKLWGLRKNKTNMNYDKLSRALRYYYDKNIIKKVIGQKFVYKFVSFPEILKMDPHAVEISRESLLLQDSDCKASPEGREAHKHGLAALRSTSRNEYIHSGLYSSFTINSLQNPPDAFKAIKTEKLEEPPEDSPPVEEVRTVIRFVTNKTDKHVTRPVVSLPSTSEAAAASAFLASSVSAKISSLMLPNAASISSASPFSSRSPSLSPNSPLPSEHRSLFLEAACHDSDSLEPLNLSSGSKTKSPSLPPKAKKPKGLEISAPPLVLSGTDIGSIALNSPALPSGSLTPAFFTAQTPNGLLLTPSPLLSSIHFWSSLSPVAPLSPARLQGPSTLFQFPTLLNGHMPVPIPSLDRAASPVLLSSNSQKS
Method in brief: as §1

FEV = biological target: T7, FEV (Homo sapiens, UniProt Q99581 1-238)
T7 sequence: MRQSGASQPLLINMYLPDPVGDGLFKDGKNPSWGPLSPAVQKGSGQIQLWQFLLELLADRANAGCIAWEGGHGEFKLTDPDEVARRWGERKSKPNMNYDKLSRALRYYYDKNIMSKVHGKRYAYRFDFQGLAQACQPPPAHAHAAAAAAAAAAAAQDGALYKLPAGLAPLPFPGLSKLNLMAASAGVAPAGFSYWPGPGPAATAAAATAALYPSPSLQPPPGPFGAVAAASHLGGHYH
Method in brief: as §1

ETV5 = ETV5 (Homo sapiens, UniProt P41161 1-510)
Sequence of ETV5 (P41161 whole entry): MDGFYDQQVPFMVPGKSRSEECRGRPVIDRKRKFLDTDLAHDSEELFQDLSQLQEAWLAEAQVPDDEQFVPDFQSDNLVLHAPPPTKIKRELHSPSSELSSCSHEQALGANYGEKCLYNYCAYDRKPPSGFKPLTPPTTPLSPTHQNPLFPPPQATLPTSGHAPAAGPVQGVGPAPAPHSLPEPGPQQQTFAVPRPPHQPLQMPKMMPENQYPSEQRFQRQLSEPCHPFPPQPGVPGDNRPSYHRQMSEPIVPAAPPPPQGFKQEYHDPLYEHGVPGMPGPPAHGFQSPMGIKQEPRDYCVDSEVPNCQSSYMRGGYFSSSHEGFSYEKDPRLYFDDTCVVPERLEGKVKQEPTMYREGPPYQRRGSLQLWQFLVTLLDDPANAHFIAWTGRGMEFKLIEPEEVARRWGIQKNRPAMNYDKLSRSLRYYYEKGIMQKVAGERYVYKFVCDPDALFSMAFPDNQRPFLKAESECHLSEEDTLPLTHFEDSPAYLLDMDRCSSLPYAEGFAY
Method in brief: as §1

SPIC = biological target: T8, SPIC (Homo sapiens, UniProt Q8N5J4 1-248)
T8 sequence: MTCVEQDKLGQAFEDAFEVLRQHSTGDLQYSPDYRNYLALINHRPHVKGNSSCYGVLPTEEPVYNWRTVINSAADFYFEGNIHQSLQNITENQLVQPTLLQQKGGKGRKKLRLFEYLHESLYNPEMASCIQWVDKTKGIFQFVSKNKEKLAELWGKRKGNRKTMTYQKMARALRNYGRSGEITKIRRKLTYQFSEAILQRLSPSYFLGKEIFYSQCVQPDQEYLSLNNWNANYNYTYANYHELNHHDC
Method in brief: as §1

ELF4 = ELF4 (Homo sapiens, UniProt Q99607 1-663)
Sequence of ELF4 (Q99607 whole entry): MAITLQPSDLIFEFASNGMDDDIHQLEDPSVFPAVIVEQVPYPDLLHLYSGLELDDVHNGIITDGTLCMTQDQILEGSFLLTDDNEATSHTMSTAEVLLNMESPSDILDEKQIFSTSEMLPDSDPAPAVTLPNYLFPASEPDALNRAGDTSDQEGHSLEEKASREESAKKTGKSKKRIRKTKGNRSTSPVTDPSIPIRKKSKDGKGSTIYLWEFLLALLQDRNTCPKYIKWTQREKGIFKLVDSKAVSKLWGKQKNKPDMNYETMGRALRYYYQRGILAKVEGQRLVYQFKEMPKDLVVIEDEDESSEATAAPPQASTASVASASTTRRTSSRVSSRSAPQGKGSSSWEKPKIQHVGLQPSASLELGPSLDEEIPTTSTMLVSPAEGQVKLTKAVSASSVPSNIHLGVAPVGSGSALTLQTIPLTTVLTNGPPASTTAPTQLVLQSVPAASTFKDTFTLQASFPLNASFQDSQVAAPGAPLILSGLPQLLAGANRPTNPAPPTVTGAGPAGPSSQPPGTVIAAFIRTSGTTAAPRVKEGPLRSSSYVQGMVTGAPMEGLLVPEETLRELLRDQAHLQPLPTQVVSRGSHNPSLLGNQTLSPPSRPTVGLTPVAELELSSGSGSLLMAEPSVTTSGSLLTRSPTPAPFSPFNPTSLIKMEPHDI
Method in brief: as §1

ELK4 = biological target: T9, ELK4 (Homo sapiens, UniProt P28324-2 1-405)
T9 sequence: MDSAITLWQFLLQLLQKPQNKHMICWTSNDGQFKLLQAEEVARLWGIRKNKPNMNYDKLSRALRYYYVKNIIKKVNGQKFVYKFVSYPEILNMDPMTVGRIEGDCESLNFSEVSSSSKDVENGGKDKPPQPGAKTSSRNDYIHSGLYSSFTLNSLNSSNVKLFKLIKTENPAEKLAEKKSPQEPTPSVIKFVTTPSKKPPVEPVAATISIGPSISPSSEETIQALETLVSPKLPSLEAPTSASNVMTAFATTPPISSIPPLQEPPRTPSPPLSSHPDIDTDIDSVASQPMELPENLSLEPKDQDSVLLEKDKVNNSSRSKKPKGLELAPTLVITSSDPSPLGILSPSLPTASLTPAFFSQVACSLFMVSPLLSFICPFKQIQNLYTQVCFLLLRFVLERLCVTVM
Method in brief: as §1

ETV2 = biological target: T10, ETV2 (Homo sapiens, UniProt O00321 1-342)
T10 sequence: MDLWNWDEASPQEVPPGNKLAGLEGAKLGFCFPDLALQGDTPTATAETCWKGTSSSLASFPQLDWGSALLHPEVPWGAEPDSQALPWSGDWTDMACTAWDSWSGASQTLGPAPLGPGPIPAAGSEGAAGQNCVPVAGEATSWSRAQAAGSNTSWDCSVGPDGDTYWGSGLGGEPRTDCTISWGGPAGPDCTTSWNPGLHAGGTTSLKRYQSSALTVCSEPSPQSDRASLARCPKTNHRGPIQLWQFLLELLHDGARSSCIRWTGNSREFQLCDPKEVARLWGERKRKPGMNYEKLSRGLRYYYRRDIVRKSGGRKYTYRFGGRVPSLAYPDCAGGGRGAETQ
Method in brief: as §1

ELF3 = biological target: T11, ELF3 (Homo sapiens, UniProt P78545 1-371)
T11 sequence: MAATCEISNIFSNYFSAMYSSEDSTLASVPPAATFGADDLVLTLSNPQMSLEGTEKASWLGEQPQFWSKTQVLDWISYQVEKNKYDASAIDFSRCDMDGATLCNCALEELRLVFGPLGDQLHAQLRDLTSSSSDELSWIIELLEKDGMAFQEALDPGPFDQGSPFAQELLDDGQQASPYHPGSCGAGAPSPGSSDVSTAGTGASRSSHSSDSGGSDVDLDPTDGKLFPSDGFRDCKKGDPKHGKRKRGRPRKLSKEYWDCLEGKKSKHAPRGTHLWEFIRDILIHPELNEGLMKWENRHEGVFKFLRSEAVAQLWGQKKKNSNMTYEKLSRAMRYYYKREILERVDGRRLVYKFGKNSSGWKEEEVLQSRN
Method in brief: as §1

ETV1 = ETV1 (Homo sapiens, UniProt P50549 1-477)
Sequence of ETV1 (P50549 whole entry): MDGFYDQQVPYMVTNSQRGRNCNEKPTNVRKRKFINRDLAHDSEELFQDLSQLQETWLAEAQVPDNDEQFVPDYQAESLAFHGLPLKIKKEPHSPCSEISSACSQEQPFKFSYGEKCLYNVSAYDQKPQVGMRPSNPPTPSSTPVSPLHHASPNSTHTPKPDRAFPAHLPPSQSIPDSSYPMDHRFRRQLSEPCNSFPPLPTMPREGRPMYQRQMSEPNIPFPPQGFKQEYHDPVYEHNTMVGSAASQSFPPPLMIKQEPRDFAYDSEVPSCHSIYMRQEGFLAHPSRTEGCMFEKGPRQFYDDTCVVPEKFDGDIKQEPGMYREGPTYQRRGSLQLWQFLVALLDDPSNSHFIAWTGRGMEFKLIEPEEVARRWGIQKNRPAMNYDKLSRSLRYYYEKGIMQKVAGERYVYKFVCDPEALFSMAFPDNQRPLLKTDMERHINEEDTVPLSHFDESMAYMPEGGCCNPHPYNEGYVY
Method in brief: as §1

Sequence	binding signal (FLI1)	binding signal (ELK1)	binding signal (GABPA)	binding signal (ERG)	binding signal (ELF1)	binding signal (EHF)	binding signal (SPI1)	binding signal (SPIB)	binding signal (ELK3)	binding signal (FEV)	binding signal (ETV5)	binding signal (SPIC)	binding signal (ELF4)	binding signal (ELK4)	binding signal (ETV2)	binding signal (ELF3)	binding signal (ETV1)
GACATC	1.36 fold enrichment (6-mer frequency, TF over GST control)	1.4 fold enrichment (6-mer frequency, TF over GST control)	1.31 fold enrichment (6-mer frequency, TF over GST control)	1.27 fold enrichment (6-mer frequency, TF over GST control)	1.21 fold enrichment (6-mer frequency, TF over GST control)	1.35 fold enrichment (6-mer frequency, TF over GST control)	1.26 fold enrichment (6-mer frequency, TF over GST control)	1.3 fold enrichment (6-mer frequency, TF over GST control)	1.38 fold enrichment (6-mer frequency, TF over GST control)	1.73 fold enrichment (6-mer frequency, TF over GST control)	1.3 fold enrichment (6-mer frequency, TF over GST control)	1.26 fold enrichment (6-mer frequency, TF over GST control)	1.26 fold enrichment (6-mer frequency, TF over GST control)	1.34 fold enrichment (6-mer frequency, TF over GST control)	1.31 fold enrichment (6-mer frequency, TF over GST control)	1.23 fold enrichment (6-mer frequency, TF over GST control)	1.33 fold enrichment (6-mer frequency, TF over GST control)
CCCACC	1.17 fold enrichment (6-mer frequency, TF over GST control)	1.26 fold enrichment (6-mer frequency, TF over GST control)	1.11 fold enrichment (6-mer frequency, TF over GST control)	1.15 fold enrichment (6-mer frequency, TF over GST control)	1.15 fold enrichment (6-mer frequency, TF over GST control)	1.2 fold enrichment (6-mer frequency, TF over GST control)	1.18 fold enrichment (6-mer frequency, TF over GST control)	1.13 fold enrichment (6-mer frequency, TF over GST control)	1.16 fold enrichment (6-mer frequency, TF over GST control)	1.17 fold enrichment (6-mer frequency, TF over GST control)	1.16 fold enrichment (6-mer frequency, TF over GST control)	1.21 fold enrichment (6-mer frequency, TF over GST control)	1.19 fold enrichment (6-mer frequency, TF over GST control)	1.26 fold enrichment (6-mer frequency, TF over GST control)	1.15 fold enrichment (6-mer frequency, TF over GST control)	1.41 fold enrichment (6-mer frequency, TF over GST control)	1.14 fold enrichment (6-mer frequency, TF over GST control)
